From ChEMBL document CHEMBL3988442, “University of Dundee, Small-Polar-MMV Screening Library” (2021)
Values joined by “and” are separate entries in the source; they are usually repeats but may differ in a detail not shown here. Equal entries are not always repeated. Among all 34,000 compounds or so, about 290 (0.85%) showed an effect of 50% or more. What follows is part of a selection rich in strong results, with near analogues and random picks from the rest.

Test system: Plasmodium falciparum
Assay: Plasmodium falciparum sporozoite viability assay
Assay type: functional, organism-based
Set-up: scale not given: in the data most compounds retested in dose-response had high values

| Structure (SMILES) | Percent Effect | Percent Effect (10 mM as filed; unlikely as a test dose) |
| --- | --- | --- |
| Cc1ccc(CC(=O)N2CCN(c3nccs3)CC2)s1 | 2.447% |  |
| CCn1ncc2c1CCCC2NCc1ccc2c(c1)CCO2 (stereo not drawn) |  | 59.7% and 48.65% and 59.52% |
| COc1cc(NC(=O)c2ccc(CN3CC[C@H](O)C3)cc2)cc(OC)c1 |  | 90.3% and 82.4% |
| CCC(=O)N1CCC(Cc2ccccc2-c2cccc(C)c2)(C(N)=O)C1 (stereo not drawn) | 2.181% |  |
| CCCn1cc(C(=O)N2CCOC(c3nc(-c4cccs4)no3)C2)cn1 (stereo not drawn) |  | 42.39% and 34.52% and 29.79% |
| CN1CCC(c2n[nH]cc2-c2ccnc(N)c2)C1 (stereo not drawn) | 2.531% |  |
| CN(C)c1ccc(C(=O)N2CCN(CC(O)C(C)(C)C)CC2)nn1 (stereo not drawn) | -6.949% |  |
| Cc1cnc(CCNc2cccc(CC3CCCNC3)n2)s1.Cl (stereo not drawn) | -6.2% |  |
| Cc1nc(C)c(COc2ccc(S(=O)(=O)N(C)C)cc2)s1 |  | 5.36% and 0% and 2.114% |
| COc1ccc(CN2C[C@@H]3OCCN(C)[C@@H]3C2)cc1.O=C(O)C(F)(F)F | -4.875% |  |
| OCC1CCCN1c1cc(NCCNc2cccnn2)ncn1 (stereo not drawn) |  | 9.971% and -4.087% |
| Cc1cc(OCCC(=O)NCc2ccc(F)cc2)nnc1C | 1.961% |  |
| Cc1nccc(N2CCCC(C)(C(=O)NC3CCCC3)C2)n1 (stereo not drawn) | 2.213% |  |
| CC(=O)N1N=C(c2ccccc2)OC1C(=O)NCCc1ccc(O)cc1 (stereo not drawn) | 3.916% |  |
| CC(=O)N1Cc2ccccc2C[C@H]1C(=O)Nc1ccccn1 |  | 80.79% and 67.33% |
| CC(C)(C)c1cn2nc(N3CCCC3Cn3cncn3)sc2n1 (stereo not drawn) |  | -5.183% and 4.187% and 0.2303% |
| Cl.O=S1(=O)CCC(NCCn2cncc2-c2ccc3c(c2)CCCO3)C1 (stereo not drawn) | -8.887% |  |
| COc1cccc2ccn(CC(=O)NCC(C)C)c12 |  | 1.134% and -1.268% |
| CCn1c(C2CCN(C(=O)c3cc(CC(C)C)on3)CC2)nn(C)c1=O |  | -0.7877% and 5.537% |
| COCCCN1Cc2cccc(NC(=O)c3cc(F)cc(F)c3)c2C1 |  | -15.93% and -21.99% and -27.51% |
| CC(CO)CN(Cc1ccccc1)Cc1cnc2ccccc2n1 (stereo not drawn) |  | 33.49% and 37.4% |

| Structure (SMILES) | Percent Effect | Percent Effect (10 mM as filed; unlikely as a test dose) |
| --- | --- | --- |
| COCCOCC(=O)Nc1ccc(C)cc1F | -13.64% |  |
| CCc1nc(CNC2CCCc3c2cnn3CC)cs1 (stereo not drawn) |  | -15.59% and -14.06% |
| CN1CCN(c2ccc(NS(=O)(=O)c3ccc(Br)s3)cc2C(=O)O)CC1 | 4.745% |  |
| COc1ccc(CNCc2c(C)nn(C)c2N2CCOCC2)cc1 |  | -16.18% and -2.312% and -16.24% |
| COc1cccc(-c2ncc(CN3C[C@@H]4CC[C@H](C3)N(C)C4=O)s2)c1 |  | 84.86% and 76.95% |
| CC(=O)NCC(=O)N1CCOC(c2cccc(N)n2)C1 (stereo not drawn) | 2.685% |  |
| Cc1ccnc(NC(=O)CCNC(=O)c2ccccc2Cl)c1 |  | 67.45% and 43.1% |
| CCCc1nnc(NC(=O)N2CCCC(NC(C)=O)C2)s1 (stereo not drawn) |  | 54.93% and 67.74% |
| Cc1cccc(-c2noc([C@@H]3Cc4nc[nH]c4CN3)n2)c1 |  | 77.23% and 75.76% |
| O=C(CCCc1nnc(-c2ccccc2)o1)N1CCN(C2CC2)CC1 | 16.07% |  |
| CCCc1ncc(CNC2(c3ccc(Cl)cc3)CCC2)cn1 | 9.707% |  |
| COc1cccc(-n2cc(CN(C)C(=O)c3cnc(O)cn3)cn2)c1 |  | 70.55% and 77.42% |
| COc1ncccc1NC(=O)C1CC1 | 5.184% |  |
| CC(C)c1cc(C(=O)NCCn2nc3ccccn3c2=O)n[nH]1 | -7.561% |  |
| O=C(O)[C@@H]1CN(C(=O)CC2CCCC2)C[C@H]1c1ccc(F)cc1 | 4.737% |  |
| O=C(c1cc(Cl)c[nH]1)N(CCCO)Cc1cccnc1 | -9.649% |  |
| COCCN(C)c1ccc(NCc2ccsc2)nc1 |  | 67.62% and 57.94% |
| NC(=O)c1cn[nH]c1C1CCCN1C(=O)c1ccccc1 (stereo not drawn) | -3.133% |  |
| CCn1ccc(C(=O)N(C)Cc2cnn(-c3cccc(OC)c3)c2)n1 |  | -38.3% and -41.56% |
| Cc1cnc(CN(C)C2CCN(Cc3nnc(C4CC4)o3)C2)o1 (stereo not drawn) | 13.1% |  |
| CCn1ncc2c1CCCC2NCc1cccc2c1OCO2 (stereo not drawn) |  | 87.89% and 80.38% and 88.9% |

| Structure (SMILES) | Percent Effect | Percent Effect (10 mM as filed; unlikely as a test dose) |
| --- | --- | --- |
| COc1ccc(CN2CCN(C(C)=O)CC3(CC(=O)N(C)C3)C2)cc1.O=C(O)C(F)(F)F (stereo not drawn) | 6.785% |  |
| CCOc1ccc(CCCC(=O)N2CCC(C(=O)NC)C2)cc1C (stereo not drawn) | -7.967% |  |
| CCOC(=O)CSc1ccc(-c2nc(CC)no2)cn1 |  | 40.67% and 46.73% |
| Cc1cncc(NC(=O)c2ccc(CN3CCCC(C(N)=O)C3)cc2)c1 (stereo not drawn) |  | -5.227% and 10.36% |
| CCCNC(=O)c1cc(C2CCCN(Cc3ccccn3)C2)no1 (stereo not drawn) | 2.586% |  |
| O=C(c1cc(=O)c(OCc2ccccc2)co1)N1CCSCC1 | -8.629% |  |
| COc1cccc(Nc2nc(C3CCCNC3)c3sc(C)c(C)n23)c1.Cl (stereo not drawn) |  | 4.856% and 5.657% and 12.75% |
| Cc1cc(CN2CCN(C(=O)c3sccc3C3CC3)CC2)no1 | 1.531% |  |
| CN(C)C(=O)NC1COC2(CCN(Cc3ccccc3)CC2)C1.O=C(O)C(F)(F)F (stereo not drawn) |  | -6.642% and -9.604% and -2.422% |
| CCn1ncc2c1CCCC2NCc1csc(COC)n1 (stereo not drawn) |  | -19.65% and -19.45% |
| CC(C)COCCCNC(=O)NCC(O)c1cccc(F)c1 (stereo not drawn) | 2.496% |  |
| O=C(NCC1CC1)[C@H]1C[C@H]2OCC[C@H]2N(Cc2ccoc2)C1 | -11.2% |  |
| CC(=O)N1CCC(C(=O)c2cnn(-c3ccccc3)c2N)C1 (stereo not drawn) | -4.265% |  |
| COc1ccc(-n2ncc3c2NC(=O)CSC3C(C)C)cc1 (stereo not drawn) | -10.71% |  |
| Cc1c(-c2cc(C(=O)N3CCc4ncc(Cl)cc4C3)on2)cnn1C | 3.017% |  |
| CCc1ccc(C(=O)NCc2ccnc(N3CCN(C)CC3)c2)o1 | 8.293% |  |
| CCC1c2ccsc2CCN1C(=O)NCc1ccc(C)nc1 (stereo not drawn) | 6.154% |  |
| CN1CCN(S(=O)(=O)c2ccc(Cl)c(Cl)c2)c2cnccc21 |  | -22.78% and -8.887% |
| Cc1cc(C)nc(Nc2nccnc2C2CCCN(CCO)C2)n1 (stereo not drawn) | -0.8244% |  |
| CSc1nccc(N2CCC(NCc3ccc4c(c3)OCO4)CC2)n1 | 4.585% |  |
| Oc1nnc(-c2ccccc2)c2sc(N3CCCCC3)nc12 |  | 60.86% and 56.27% |
